Measurements taken from PubChem BioAssay AID1159580 (chemical genetic matrix, 2015).
“And” between values parts separate entries of the source, which are not always exact repeats. Equal entries are not always repeated. Out of some 5,500 compounds screened, about 2,000 (36%) were called active. Inconclusive results (about 18%) are left out. Rule as the data show it: active = normalized growth mostly below about 0.91 (no sharp cut-off); inconclusive = no clear call, values can overlap the other calls; inactive = mostly above about 0.92. The list shows a part of the results.

Test: chemical genetic growth profiling, strain panel (AID 1159580);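 also: tested at 20 µM; growth read once vehicle control cultures reached saturation at 30 °C; 1 = growth at the plate median or of vehicle wells; lower values mean less growth of the strain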
Details: S. cerevisiae deletion strains, growth OD

Measured: normalized growth

CC1=C(C(=O)O)N2C(=O)[C@@H](NC(=O)[C@H](N)C3=CCC=CC3)C2SC1 (some centres not stated)
inactive: locus YAL013W, strain DEP1, stronger effect = lower value 1 | locus YAL021C, strain ccr4, stronger effect = lower value 1.01 | locus YAL026C, strain drs2, stronger effect = lower value 1.03 | locus YAL030W, strain snc1, stronger effect = lower value 1.03 | locus YBL061C, strain skt5, stronger effect = lower value 1.03 | locus YBR009C, strain hhf1, stronger effect = lower value 1.02 | locus YBR021W, strain FUR4, stronger effect = lower value 1.02 | locus YBR023C, strain chs3, stronger effect = lower value 1.02 | locus YBR171W, strain sec66, stronger effect = lower value 1.04 | locus YBR229C, strain ROT2, stronger effect = lower value 0.953 | locus YBR231C, strain swc5, stronger effect = lower value 1.04 | locus YBR279W, strain paf1, stronger effect = lower value 1.01 | locus YCL011C, strain gbp2, stronger effect = lower value 1.03 | locus YCL016C, strain dcc1, stronger effect = lower value 1.02 | locus YCL029C, strain bik1, stronger effect = lower value 0.998 | locus YCL061C, strain MRC1, stronger effect = lower value 1.02 | locus YCL069W, strain vba3, stronger effect = lower value 1.02 | locus YCR088W, strain abp1, stronger effect = lower value 1.02 | locus YDL005C, strain med2, stronger effect = lower value 1.03 | locus YDL035C, strain GPR1, stronger effect = lower value 0.965 | locus YDL040C, strain nat1, stronger effect = lower value 1.02 | locus YDL074C, strain BRE1, stronger effect = lower value 0.987 | locus YDL101C, strain DUN1, stronger effect = lower value 0.98 | locus YDL185W, strain tfp1, stronger effect = lower value 0.977 | locus YDL192W, strain arf1, stronger effect = lower value 0.989 | locus YDR001C, strain nth1, stronger effect = lower value 1.01 | locus YDR069C, strain doa4, stronger effect = lower value 1.02 | locus YDR101C, strain arx1, stronger effect = lower value 0.988 | locus YDR137W, strain rgp1, stronger effect = lower value 1.03 | locus YDR159W, strain sac3, stronger effect = lower value 1.04 | locus YDR162C, strain NBP2, stronger effect = lower value 0.951 | locus YDR195W, strain ref2 0.992 | locus YDR297W, strain sur2, stronger effect = lower value 1.02 | locus YDR318W, strain mcm21, stronger effect = lower value 1 | locus YDR334W, strain swr1, stronger effect = lower value 1.01 | locus YDR335W, strain msn5, stronger effect = lower value 1.02 | locus YDR388W, stronger effect = lower value 0.99 | locus YDR392W, strain spt3, stronger effect = lower value 1.03 | locus YDR502C, strain sam2, stronger effect = lower value 1.02 | locus YEL003W, strain gim4, stronger effect = lower value 1.02 | locus YEL037C, strain rad23, stronger effect = lower value 1.02 | locus YEL061C, strain CIN8 (second series), stronger effect = lower value 1.02 | locus YEL061C, strain CIN8, stronger effect = lower value 0.995 | locus YER015W, strain faa2, stronger effect = lower value 1 | locus YER016W, strain bim1, stronger effect = lower value 1.02 | locus YER110C, stronger effect = lower value 0.981 | locus YER111C, strain swi4, stronger effect = lower value 1.03 | locus YER155C, strain BEM2 (second series), stronger effect = lower value 1.03 | locus YER155C, strain BEM2, stronger effect = lower value 0.998 | locus YER167W, strain BCK2, stronger effect = lower value 0.989 | locus YFR010W, strain ubp6, stronger effect = lower value 1.03 | locus YGL078C, strain dbp3, stronger effect = lower value 0.993 | locus YGL086W, strain mad1, stronger effect = lower value 0.933 | locus YGL167C, strain pmr1, stronger effect = lower value 1.04 | locus YGL173C, strain kem1, stronger effect = lower value 1.03 | locus YGL227W, strain vid30, stronger effect = lower value 1.02 | locus YGL240W, strain doc1, stronger effect = lower value 1.03 | locus YGL248W, strain PDE1, stronger effect = lower value 1.01 | locus YGL253W, strain hxk2, stronger effect = lower value 1.03 | locus YGR135W, strain pre9, stronger effect = lower value 1.03 | locus YGR252W, strain gcn5, stronger effect = lower value 1.05 | locus YHR013C, strain ard1, stronger effect = lower value 1.05 | locus YHR027C, strain rpn1, stronger effect = lower value 1.02 | locus YHR030C, strain SLT2, stronger effect = lower value 0.994 and 0.964 | locus YHR079C, strain IRE1 (second series), stronger effect = lower value 1 | locus YHR079C, strain IRE1, stronger effect = lower value 0.956 | locus YHR094C, strain hxt1, stronger effect = lower value 0.983 | locus YHR129C, strain ARP1, stronger effect = lower value 0.988 | locus YHR142W, strain chs7, stronger effect = lower value 1.04 | locus YHR200W, strain rpn10, stronger effect = lower value 0.986 | locus YIL066C, strain RNR3, stronger effect = lower value 0.971 | locus YIL073C, strain SPO22, stronger effect = lower value 1.01 | locus YIL125W, strain kgd1, stronger effect = lower value 0.99 | locus YIR030C, strain dcg1, stronger effect = lower value 0.993 | locus YJL092W, strain hpr5, stronger effect = lower value 1.02 | locus YJL095W, strain BCK1 (second series), stronger effect = lower value 1.02 | locus YJL095W, strain BCK1, stronger effect = lower value 1.02 and 0.989 | locus YJL115W, strain asf1, stronger effect = lower value 1.03 | locus YJL129C, strain trk1, stronger effect = lower value 1.03 | locus YJL134W, strain LCB3, stronger effect = lower value 0.985 | locus YJL154C, strain vps35, stronger effect = lower value 1.01 | locus YJL164C, strain tpk1, stronger effect = lower value 1.02 | locus YJL166W, strain qcr8, stronger effect = lower value 1.02 | locus YJL168C, strain set2, stronger effect = lower value 0.994 | locus YJL187C, strain SWE1 (second series), stronger effect = lower value 0.996 | locus YJL187C, strain SWE1, stronger effect = lower value 1.03 | locus YJR043C, strain POL32, stronger effect = lower value 0.961
